Screens: PubChem BioAssay, National Center for Advancing Translational Sciences (NCATS)
IL1B secr inh: blocks inflammasome-driven IL-1 beta release. THP-1 LPS/ATP IL-1B secretion, AlphaLISA, 16 h; hits give low values. activity change, % at 57.5 µM. hit rate 4.7% among 360,000. AID 743279; in the data active = activity change below about -50%; inconclusive = mostly about -30% to -49%; also: % is scaled to controls: 0 for no effect and ±100 for the full control effect
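THP-1 cells pretreated 1 hr with compounds (up to 57.5 uM final), then stimulated with LPS (250 ng/mL final) plus ATP (1.25 mM final); secreted IL-1B measured by AlphaLISA after 16 hr, decreased signal indicating inhibition.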
TDP1 cell noCPT: qHTS for Inhibitors of human tyrosyl-DNA phosphodiesterase 1 (TDP1): qHTS in cells in absence of CPT; DT40 Tdp1-/- hTDP1 cells, no CPT, ATP luminescence, 48 h; Potency, µM (doses to about 46.2 µM), for the others: top-dose activity change, negative = growth inhibition, most hits filed as inhibitors; hit rate 15% among 420,000; AID 686978, 2013; also: potency is read from the fitted curve at half-maximal effect; % is scaled to controls: 0 for no effect and ±100 for the full control effect; nearly all actives have a fitted effect of over 55% in size
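Camptothecin absent (DMSO only). Human TDP1-complemented DT40 knockout cells, 400 cells/well, 37 °C for minimum 48 hr; ATP measured via CellTiter-Glo, 30 min dark incubation, luminescence.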
TDP1 cell CPT: growth inhibition of DT40 Tdp1-/-;hTDP1 cells with camptothecin (screen for TDP1 inhibitors); chicken DT40 Tdp1-/-;hTDP1 cells + 20 nM CPT, ATP luminescence, 48 h; Potency, µM (titrated, usually from 46.2 µM), inactives show at the highest dose activity change, negative = growth inhibition, hits mostly inhibitors; hit rate 12% among 420,000; also: potency is read from the fitted curve at half-maximal effect; % is scaled to controls: 0 for no effect and ±100 for the full control effect; nearly all actives have a fitted effect of over 55% in size
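Cell growth measured by CellTiter-Glo luminescence after a minimum 48 h, 37 C compound exposure with 20 nM CPT in Tdp1-knockout DT40 cells stably expressing hTDP1, seeded 400/well; qHTS titration format.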
TGFb SMAD3 inh: inhibitors of TGF-b signaling | HepG2 CAGA-GFP TGF-b/SMAD3 reporter, GFP fluorescence, 18 h; TGF-beta stimulated, 500 pg/mL final | Potency, µM (top dose mostly 46.1 µM), inactives show at the top dose activity, negative = inhibition, actives largely listed as inhibitors | hit rate 1.2% among 410,000 | AID 588855; also: potency is read from the fitted curve at half-maximal effect; % is scaled to controls: 0 for no effect and ±100 for the full control effect; nearly all actives have a fitted effect of over 65% in size
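Per well, imaged GFP fluorescence of HEPG2 CAGA-GFP cells gives the signal; cells get compound, then TGF-beta (500 pg/mL final), 18 h at 37 degrees C; %Activity versus -TGF-beta and +DMSO controls.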
TDP1 block: inhibitors of human tyrosyl-DNA phosphodiesterase TDP1. hit rate 0.28% among 350,000. Q9NUW8. Potency, µM (doses to about 130 µM), for inactives: top-dose activity change, negative = inhibition, actives largely listed as inhibitors. recombinant TDP1, AlphaScreen DNA substrate cleavage; also: potency is read from the fitted curve at half-maximal effect; % is scaled to controls: 0 for no effect and ±100 for the full control effect; nearly all actives have a fitted effect of over 40% in size
Target sequence (Q9NUW8 whole entry, looked up): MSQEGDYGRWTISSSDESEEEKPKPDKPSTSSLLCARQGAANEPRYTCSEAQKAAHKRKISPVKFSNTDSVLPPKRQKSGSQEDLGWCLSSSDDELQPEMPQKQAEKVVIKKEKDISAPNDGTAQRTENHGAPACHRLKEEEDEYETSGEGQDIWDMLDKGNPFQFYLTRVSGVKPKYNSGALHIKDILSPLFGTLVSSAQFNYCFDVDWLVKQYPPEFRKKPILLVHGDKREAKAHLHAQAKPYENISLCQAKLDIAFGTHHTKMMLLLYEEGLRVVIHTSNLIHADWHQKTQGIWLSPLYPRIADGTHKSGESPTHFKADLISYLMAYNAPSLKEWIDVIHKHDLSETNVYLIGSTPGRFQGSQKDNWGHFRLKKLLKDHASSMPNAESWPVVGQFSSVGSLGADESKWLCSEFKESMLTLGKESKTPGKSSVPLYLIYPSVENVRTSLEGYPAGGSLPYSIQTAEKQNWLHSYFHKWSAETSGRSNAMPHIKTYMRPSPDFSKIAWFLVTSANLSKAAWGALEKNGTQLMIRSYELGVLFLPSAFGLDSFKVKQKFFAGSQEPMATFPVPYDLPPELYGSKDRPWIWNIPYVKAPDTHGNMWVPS
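AlphaScreen read-out: signal falls as enzyme removes the 3' tyrosine-FITC from a 5'-biotinylated DNA oligo (15 nM, 5 min, RT). Enzyme was E. coli-made recombinant Tdp1 at 1 nM, exposed to compound for 15 min beforehand; beads 10 ug/ml, 10 min.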
HepG2 tox: kills HepG2 cells in TGF-b inhibitor counter-screen; HepG2 CAGA-GFP viability, ATP luminescence, 18 h; Potency, µM (doses to about 46.1 µM), for the others: top-dose activity change, negative = cytotoxicity, most hits filed as cytotoxic; hit rate 0.76% among 410,000; also: potency is read from the fitted curve at half-maximal effect
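CellTiter-Glo luminescence gave cytotoxicity after 18 hours at 37 degrees C. The cells were HepG2 CAGA-GFP in 1% FBS DMEM, stimulated with 500 pg/mL TGF-beta after compound addition. %Activity was normalised to no-cell wells (complete cell-killing) and DMSO (no toxicity), and curves were fitted and classified.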
* = called active by the depositor; [ ] = remark or other dose. An excerpt weighted towards active compounds, which were near 19% of everything screened. Unless noted, calls follow the shape of the dose curve; as a rule, active = well fitted curve in the direction sought with a large enough effect; inconclusive = small, poorly fitted or top-dose-only effect, or another doubt; inactive = no such curve, though single readings can be large; an effect the other way counts as inactive or inconclusive.

For C=CCc1ccc(OCCCCN2CC(C)CC(C)C2)c(OC)c1 (configuration not stated) the results were IL1B secr inh -17.1, TDP1 cell noCPT 20.6µM*, TDP1 cell CPT 16.4µM*, TGFb SMAD3 inh -5.2%, TDP1 block -10.8% and HepG2 tox -23.5%.
`OCOCCCn1c(C2CCCN2c2nc(-c3ccc(F)cc3)cs2)nc2cc(Cl)c(N3CCCCC3)cc21` (configuration not stated) gave IL1B secr inh -24.9, TDP1 cell noCPT inconclusive, TDP1 cell CPT inconclusive, TGFb SMAD3 inh inconclusive and HepG2 tox -16.0%.
CC(CCc1ccccc1)NC(=O)CSc1n[nH]c(-c2ccccc2)n1 (configuration not stated) was read as TDP1 cell noCPT 20.6µM*, TDP1 cell CPT 14.6µM*, TGFb SMAD3 inh -41.8%, TDP1 block 0.0% and HepG2 tox -34.0%.
Screening O=S(=O)(c1ccc(F)cc1)N1CCC(c2nc3ccccc3[nH]2)CC1 returned IL1B secr inh -13.6, TDP1 cell noCPT inconclusive, TDP1 cell CPT -26.1%, TGFb SMAD3 inh inconclusive and HepG2 tox -20.4%.
CC12CCC(C(=O)N(CSC(=S)N/N=C\c3ccccc3O)C1=O)C2(C)C (configuration not stated) was read as IL1B secr inh 98.7, TDP1 cell noCPT 14.6µM*, TDP1 cell CPT inconclusive, TGFb SMAD3 inh -24.1%, TDP1 block -7.5% and HepG2 tox -25.6%.
Screening Cc1cc(NC(=O)COC(=O)c2cc([N+](=O)[O-])ccc2N2CCOCC2)ccc1Br returned IL1B secr inh inconclusive, TDP1 cell noCPT 16.4µM*, TDP1 cell CPT inconclusive, TGFb SMAD3 inh -22.5% and HepG2 tox -3.1%.
Screening Cc1ccc(C)n1-c1ccc(C(=O)NC2CCN(Cc3ccccc3)CC2)cc1 returned IL1B secr inh -59.5*, TDP1 cell noCPT 20.6µM*, TDP1 cell CPT inconclusive, TGFb SMAD3 inh 10.3%, TDP1 block -2.6% and HepG2 tox -5.1%.
O=C(NC1CCN(Cc2ccccc2)CC1)c1c(Cl)cccc1Cl was read as IL1B secr inh -14.1, TDP1 cell noCPT -1.0%, TDP1 cell CPT 4.3%, TGFb SMAD3 inh 0.0% and HepG2 tox -14.1%.
Screening CCCC[C@H]1CCCO[C@@](C(=O)NCCN2CCOCC2)(C(F)(F)F)C1 returned TGFb SMAD3 inh -22.6%, TDP1 block 1.5% and HepG2 tox -5.9%.
For CCOC(=O)N1CCN(C(=O)C2CCC(=O)N(CCCc3ccccc3)C2)CC1 (configuration not stated) the results were IL1B secr inh -15.8, TDP1 cell noCPT 4.0%, TDP1 cell CPT 4.9%, TGFb SMAD3 inh 2.3%, TDP1 block 2.5% and HepG2 tox 8.1%.
CCOC(=O)C1CCN(S(=O)(=O)c2ccc3c(c2)CC(=O)N3C)CC1 was read as IL1B secr inh inconclusive, TDP1 cell noCPT -25.0%, TDP1 cell CPT -27.8%, TGFb SMAD3 inh -15.8%, TDP1 block -7.6% and HepG2 tox 1.0%.
CC(/C=C1\SC(=O)N(CC(=O)Nc2cccc(O)c2)C1=O)=C\c1ccccc1 was read as IL1B secr inh -56.6*, TDP1 cell noCPT inconclusive, TDP1 cell CPT -0.6%, TGFb SMAD3 inh inconclusive, TDP1 block 6.3% and HepG2 tox -103.7%.
Screening CCN(CC)CCn1c2ccccc2c2n[nH]c(=S)nc21 returned IL1B secr inh 33.5, TDP1 cell noCPT -11.5%, TDP1 cell CPT 3.8%, TGFb SMAD3 inh 5.8%, TDP1 block 5.5% and HepG2 tox 0.1%.
`O=C(Cn1cnc2c(NCc3ccccc3)ncnc21)NCc1ccc2[nH]ccc2c1` gave IL1B secr inh 25.6, TDP1 cell noCPT -4.4%, TDP1 cell CPT 1.7%, TGFb SMAD3 inh 2.8%, TDP1 block -2.6%[56.1 µM] and HepG2 tox -7.2%.
For COc1cc(C)ccc1NC(=O)Cc1csc(NC(=O)Nc2ccccc2OC)n1 the results were IL1B secr inh 2.8, TDP1 cell noCPT 23.1µM*, TDP1 cell CPT 23.1µM*, TGFb SMAD3 inh inconclusive, TDP1 block 2.2% and HepG2 tox 7.3%.
Cc1ccc(-n2ncc3c2CCCC3NC(=O)c2ocnc2C)cc1C (configuration not stated) was read as IL1B secr inh -2.7, TDP1 cell noCPT 7.31µM*, TDP1 cell CPT 10.3µM*, TGFb SMAD3 inh -15.7%, TDP1 block -2.6%[56.1 µM] and HepG2 tox -50.3%.
For O=C(NN=Cc1ccccc1OC(F)F)c1cccc(S(=O)(=O)N2CCCC2)c1 the results were IL1B secr inh 9.7, TDP1 cell noCPT -13.4%, TDP1 cell CPT -7.2%, TGFb SMAD3 inh -21.1%, TDP1 block 0.0% and HepG2 tox -33.5%.
O=C(CSc1ccc2nnc(-c3cccnc3)n2n1)c1ccccc1 was read as IL1B secr inh -1.9, TDP1 cell noCPT -26.6%, TDP1 cell CPT 2.5%, TGFb SMAD3 inh 2.1%, TDP1 block 6.3% and HepG2 tox 0.9%.
For Cc1cc(N2CCN(C)CC2)nc2ccc(NC(=S)N3CCN(c4cccc(Cl)c4)CC3)cc12 the results were IL1B secr inh 18.8, TDP1 cell noCPT 2.59µM*, TDP1 cell CPT 1.84µM*, TGFb SMAD3 inh -0.3%, TDP1 block 6.9% and HepG2 tox 5.1%.
`CC(C)CCOc1ccc(Oc2nc(N(C)C)nc(N(C)C)n2)nn1` gave TDP1 cell noCPT inconclusive, TDP1 cell CPT 18.4µM*, TGFb SMAD3 inh -10.3%, TDP1 block -4.7% and HepG2 tox -15.3%.
COc1ccc(NC(=O)c2cc(C)nc3ccccc23)cc1S(=O)(=O)Nc1ccccc1Cl was read as IL1B secr inh 18.4, TDP1 cell noCPT inconclusive, TDP1 cell CPT -13.9%, TGFb SMAD3 inh -6.9%, TDP1 block 2.7% and HepG2 tox -19.9%.
`COC(=O)C1=C[C@@H](C(=O)OC)[C@@H]2C3=C(C(=O)[C@]2(C)NC(=O)c2ccccc2)[C@H](C)[C@@H]2C(=O)NC(=O)[C@@H]2[C@@H]3C1` gave TGFb SMAD3 inh -19.8%, TDP1 block 5.6% and HepG2 tox 7.4%.
Screening O=C1[C@@H]2[C@@H]3C[C@@H]([C@H]4ON=C(c5ccc(Cl)cc5Cl)[C@@H]34)[C@@H]2C(=O)N1C1CCCCC1 returned IL1B secr inh -55.4*, TDP1 cell noCPT inconclusive, TDP1 cell CPT inconclusive, TGFb SMAD3 inh inconclusive, TDP1 block 0.0% and HepG2 tox 49.4%.
For CCOC(=O)C1=C(C)NC(C)=C(C(=O)OCC)C1c1cc2ccc(C)cc2[nH]c1=O the results were IL1B secr inh 51.1, TDP1 cell noCPT inconclusive, TDP1 cell CPT 23.1µM*, TGFb SMAD3 inh 0.0%, TDP1 block -1.9% and HepG2 tox -7.9%.
`CCOc1ccc(CCNC(=O)c2ccc(C)c(-n3cnc4cccnc43)c2)cc1` gave TDP1 cell noCPT inconclusive, TDP1 cell CPT inconclusive, TGFb SMAD3 inh inconclusive, TDP1 block 2.8% and HepG2 tox 3.2%.
For Cc1nc(N)nc(N)c1-c1ccc([N+](=O)[O-])cc1 the results were IL1B secr inh 10.3, TDP1 cell noCPT 1.46µM*, TDP1 cell CPT inconclusive, TGFb SMAD3 inh -4.3% and HepG2 tox -36.7%.
